Measured values reported in PubChem BioAssay.
Active and inactive are the calls of the source. Unless noted, no rule for the calls is given here.

Experiments:
[1] = tested on: Wnt5a (protein binding on small-molecule microarray); assay: Wnt5a binders on small-molecule microarray, primary screen, biophysical, 635/667 nm fluorescence (AID 1142); conditions: 635 nm fluorescence, higher = more signal;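 also: fluorescence read at 667 nm with signal to noise per printed feature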
[2] = cell viability in Huh7 cells, primary screen, cytotoxicity control for HCV replication inhibitor project, CellTiter-Glo luminescence, basal, 48 h (AID 1143); conditions: Huh7 HCV replicon, higher = more signal, called active from +8 up or from −8 down;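 also: Huh7 hepatoma cells carrying a hepatitis C replication reporter with no stimulus; test concentration not given here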
[3] = P. aeruginosa biofilm formation inhibitors, primary screen, PAO1 strain, BacTiter-Glo luminescence, LB-PBS (AID 1144); conditions: 12 h, higher = more signal
[4] = CREB reporter modulators without forskolin, primary screen, cell-based, PC12, CRE-LacZ reporter, unstimulated (AID 1145); conditions: no forskolin, luminescence, 4.5 h, higher = more signal, called active from +8 up or from −8 down
[5] = CREB reporter modulators under forskolin, primary screen, cell-based, PC12, CRE-LacZ reporter, forskolin-stimulated (AID 1146); conditions: luminescence, 4.5 h, higher = more signal, called active from +8 up or from −8 down;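 also: PC12 cells with 6xCRE LacZ reporter stimulated by forskolin 10 µM; beta-galactosidase reporter signal reflecting CREB driven transcription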
[6] = target: Streptavidin (Streptomyces avidinii) (UniProt P22629); assay: streptavidin binders on small-molecule microarray, primary screen, artefact control for SMM compound annotation, biophysical, 635/667 nm fluorescence (AID 1147); conditions: streptavidin binding, higher = more signal;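 also: signal reflects streptavidin binding to arrayed compounds as a control protein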
[7] = small-molecule binders of probe aInhba, primary screen, biochemical, small-molecule microarray, 635/667 nm fluorescence (AID 1148); conditions: higher = more signal;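 also: score merges 667nm spot fluorescence with signal-to-noise for antibody binding to printed compounds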
Torsin-1A (Homo sapiens) [8] = target: Torsin-1A (Homo sapiens) (UniProt O14656); assay: torsin A binders from cell lysate, primary screen, small-molecule microarray, wild-type, 635/667 nm (AID 1149); conditions: COS7 hTOR1A-WT lysate, 635 nm fluorescence, higher = more signal
Torsin-1A (Homo sapiens) [9] = target: Torsin-1A (Homo sapiens) (UniProt O14656); assay: small-molecule binders of mutant TOR1A in lysate, primary screen, cell lysate, small-molecule microarray, COS7 lysate, 635/667 nm fluorescence (AID 1150); conditions: COS7 hTOR1A mutant lysate, 635 nm fluorescence, higher = more signal;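 also: score pools 667 nm emission and signal to noise measuring lysate protein binding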
[10] = tested on: Sonic hedgehog protein (Shh); assay: small-molecule binders of Shh protein, primary screen, biochemical, small-molecule microarray, 635/667 nm fluorescence (AID 1151); conditions: small-molecule microarray binding, 635 nm fluorescence; higher = more signal;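 also: Shh protein binding to compounds spotted on small-molecule microarray slides; score combines spot fluorescence intensity with signal-to-noise across triplicate slides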
[11] = E. coli DRC41 culture turbidity changes, primary screen, E. coli filamentation inducer project, strain DRC41, OD650, 48 h (AID 1152);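 also: E. coli MC1000 strain DRC41 lacking acrAB efflux pump and sulA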; conditions: E. coli DRC41 (acrAB sulA), higher = more signal, called active from +8 up or from −8 down
[12] = small-molecule binders of probe aLefty1, primary screen, biochemical, small-molecule microarray, 635/667 nm fluorescence (AID 1153); conditions: higher = more signal;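 also: score merges spot fluorescence with signal-to-noise ratio from the scanned slide images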
[13] = PSAC antagonists in infected red cells, primary screen, cell-based, P. falciparum Indochina, OD700, 1 h (AID 1154); conditions: P. falciparum Indochina infected RBC osmotic lysis, higher = more signal, called active from +8 up or from −8 down
[14] = PSAC antagonists in infected red cells, primary screen, cell-based, P. falciparum Indochina, OD700, 2 h (AID 1155);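 also: lysis reports solute entry through the parasite surface anion channel PSAC; channel blockers reduce lysis of infected cells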; conditions: P. falciparum Indochina infected erythrocytes, osmotic lysis OD700; higher = more signal, called active from +8 up or from −8 down
[15] = osmotic lysis modulators in infected erythrocytes, primary screen, PSAC antagonist project, cell-based, P. falciparum Indochina, OD700, 3 h (AID 1156); conditions: higher = more signal, called active from +8 up or from −8 down
[16] = PSAC antagonists in infected red cells, primary screen, cell-based, P. falciparum Indochina, OD700, 18 h (AID 1157); conditions: P. falciparum Indochina infected erythrocytes, osmotic lysis OD700, 18 h; higher = more signal, called active from +8 up or from −8 down
[17] = modulators of S6 phosphorylation in cells, primary screen, cell-based, A549, cytoblot, luminescence, serum-stimulated (AID 1158); conditions: A549 phospho-S6 cytoblot, 5 h, higher = more signal;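 also: serum-stimulated A549 lung adenocarcinoma cells; signal is phosphorylated S6 detected by cytoblot immunostaining with HRP secondary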
[18] = target: NADPH oxidase 2 (Homo sapiens) (UniProt P04839); assay: NOX2-dependent H2O2 signal modulators, primary screen, NOX inhibitor project, cell-based, HEK293-NOX2, PMA-stimulated, Amplex Red fluorescence (AID 1159); conditions: 45 min, higher = more signal, called active from +8 up or from −8 down; also: test concentration not given here
[19] = target: NADPH oxidase 4 (Homo sapiens) (UniProt Q9NPH5); assay: NOX4-dependent H2O2 signal modulators, primary screen, NOX inhibitor project, cell-based, HEK293-NOX4, tetracycline-induced, Amplex Red fluorescence (AID 1160); conditions: 45 min, higher = more signal, called active from +8 up or from −8 down
[20] = target: NADPH oxidase 5 (Homo sapiens) (UniProt Q96PH1); assay: NOX5-dependent H2O2 signal modulators, primary screen, NOX inhibitor project, cell-based, HEK293-NOX5, Amplex Red fluorescence (AID 1161); conditions: HEK293-NOX5, ionomycin, 45 min, higher = more signal
Sequence of NADPH oxidase 5 (Homo sapiens) (Q96PH1 whole entry, looked up): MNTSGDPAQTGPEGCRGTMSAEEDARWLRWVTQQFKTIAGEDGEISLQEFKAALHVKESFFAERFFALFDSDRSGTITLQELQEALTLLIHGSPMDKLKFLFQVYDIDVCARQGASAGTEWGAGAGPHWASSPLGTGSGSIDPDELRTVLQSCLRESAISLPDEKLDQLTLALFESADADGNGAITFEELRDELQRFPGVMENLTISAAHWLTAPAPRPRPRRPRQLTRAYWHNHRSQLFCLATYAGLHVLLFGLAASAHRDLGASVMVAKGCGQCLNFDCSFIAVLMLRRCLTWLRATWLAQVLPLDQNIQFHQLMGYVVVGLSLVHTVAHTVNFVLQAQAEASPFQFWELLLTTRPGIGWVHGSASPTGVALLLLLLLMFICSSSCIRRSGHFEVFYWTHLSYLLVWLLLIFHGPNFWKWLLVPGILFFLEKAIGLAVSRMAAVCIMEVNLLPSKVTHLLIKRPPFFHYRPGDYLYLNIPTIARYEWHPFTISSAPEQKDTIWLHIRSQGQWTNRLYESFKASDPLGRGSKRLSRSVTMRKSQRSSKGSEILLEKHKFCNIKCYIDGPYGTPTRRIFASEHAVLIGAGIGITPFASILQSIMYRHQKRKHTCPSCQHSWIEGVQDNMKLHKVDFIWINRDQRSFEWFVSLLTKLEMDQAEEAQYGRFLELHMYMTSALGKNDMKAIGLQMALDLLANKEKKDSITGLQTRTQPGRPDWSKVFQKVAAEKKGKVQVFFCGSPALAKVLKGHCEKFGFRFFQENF

Sequence of Streptavidin (Streptomyces avidinii) (P22629 whole entry, looked up): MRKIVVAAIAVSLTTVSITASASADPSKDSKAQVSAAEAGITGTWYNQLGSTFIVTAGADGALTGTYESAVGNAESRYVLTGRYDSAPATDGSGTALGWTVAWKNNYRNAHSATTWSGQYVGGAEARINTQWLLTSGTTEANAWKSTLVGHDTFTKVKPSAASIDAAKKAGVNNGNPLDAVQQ
Sequence of NADPH oxidase 4 (Homo sapiens) (Q9NPH5 whole entry, looked up): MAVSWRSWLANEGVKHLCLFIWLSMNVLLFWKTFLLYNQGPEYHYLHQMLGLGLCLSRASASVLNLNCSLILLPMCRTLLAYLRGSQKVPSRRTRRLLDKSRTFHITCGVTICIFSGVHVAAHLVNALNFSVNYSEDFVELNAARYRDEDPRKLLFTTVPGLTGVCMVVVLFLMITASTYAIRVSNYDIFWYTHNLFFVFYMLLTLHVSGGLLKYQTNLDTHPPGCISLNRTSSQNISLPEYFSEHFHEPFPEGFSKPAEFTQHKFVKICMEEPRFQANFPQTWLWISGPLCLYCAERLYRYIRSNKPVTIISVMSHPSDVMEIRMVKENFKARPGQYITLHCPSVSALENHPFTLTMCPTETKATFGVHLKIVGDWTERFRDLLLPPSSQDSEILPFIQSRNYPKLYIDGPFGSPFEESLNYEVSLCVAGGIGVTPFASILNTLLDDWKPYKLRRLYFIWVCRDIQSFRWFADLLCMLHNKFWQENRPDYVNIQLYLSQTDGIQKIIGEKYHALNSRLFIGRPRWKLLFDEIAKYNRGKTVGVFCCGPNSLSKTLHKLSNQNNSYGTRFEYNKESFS
Sequence of Torsin-1A (Homo sapiens) (O14656 whole entry, looked up): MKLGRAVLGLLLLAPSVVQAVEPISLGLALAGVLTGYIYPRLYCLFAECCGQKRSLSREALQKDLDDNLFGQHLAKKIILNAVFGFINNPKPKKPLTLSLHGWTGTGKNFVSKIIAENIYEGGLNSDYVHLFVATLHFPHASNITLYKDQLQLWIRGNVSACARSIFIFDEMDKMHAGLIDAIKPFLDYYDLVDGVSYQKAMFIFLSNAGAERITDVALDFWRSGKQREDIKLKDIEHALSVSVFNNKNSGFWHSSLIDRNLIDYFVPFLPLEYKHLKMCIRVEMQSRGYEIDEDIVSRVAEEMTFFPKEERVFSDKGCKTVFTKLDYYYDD
Sequence of NADPH oxidase 2 (Homo sapiens) (P04839 whole entry, looked up): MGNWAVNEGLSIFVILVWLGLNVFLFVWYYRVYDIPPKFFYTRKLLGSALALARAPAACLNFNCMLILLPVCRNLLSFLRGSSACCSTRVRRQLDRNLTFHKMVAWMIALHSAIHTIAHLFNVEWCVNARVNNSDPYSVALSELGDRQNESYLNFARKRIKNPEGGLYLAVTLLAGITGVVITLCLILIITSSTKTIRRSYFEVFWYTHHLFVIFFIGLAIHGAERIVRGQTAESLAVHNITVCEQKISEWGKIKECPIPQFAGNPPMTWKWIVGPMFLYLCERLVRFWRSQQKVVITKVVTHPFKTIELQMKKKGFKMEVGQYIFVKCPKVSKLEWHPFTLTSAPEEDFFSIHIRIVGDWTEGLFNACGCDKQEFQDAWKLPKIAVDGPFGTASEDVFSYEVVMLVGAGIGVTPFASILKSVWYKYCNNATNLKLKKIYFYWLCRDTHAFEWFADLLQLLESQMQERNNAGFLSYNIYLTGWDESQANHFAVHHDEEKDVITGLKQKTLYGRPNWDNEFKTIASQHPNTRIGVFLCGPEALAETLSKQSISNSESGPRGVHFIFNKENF

Row | Compound | composite z-score [1] | z-score [2] | z-score [3] | z-score [4] | z-score [5] | composite z-score [6] | composite z-score [7] | composite z-score (Torsin-1A (Homo sapiens) [8]) | composite z-score (Torsin-1A (Homo sapiens) [9]) | composite z-score [10] | z-score [11] | composite z-score [12] | z-score [13] | z-score [14] | z-score [15] | z-score [16] | z-score [17] | z-score [18] | z-score [19] | z-score [20]
1 | O=C(NN=C1C[C@@H](O)[C@@H](O)[C@@H]2[C@@H]3C(=O)N(Cc4ccccc4)C(=O)[C@@H]3CC[C@@H]12)OCc1ccccc1 | -0.0896 | -0.381 (inactive) | -0.526 (inactive) | 0.248 (inactive) | 0.121 (inactive) | -0.418 | -0.239 | 0.815 | 0.819 | -0.0067 | 0.151 (inactive) | 0.0837 | 1.91 (inactive) | 0.801 (inactive) | 0.458 (inactive) | 0.526 (inactive) | 0.0339 | -1.23 (inactive) | 0.0701 (inactive) | 0.224
2 | COc1cccc([C@H]2Oc3ccc(OC)cc3C(=NOC[C@@H](C)[C@H](OCc3ccccc3)C(C)C)[C@@H]2O)c1 | 0.276 | -0.324 (inactive) | 0.508 (inactive) | 0.666 (inactive) | 0.649 (inactive) | -0.234 | -0.106 | 0.577 | 0.83 | 0.115 | -1.25 (inactive) | -0.0428 | 2.57 (inactive) | 0.947 (inactive) | 0.0083 (inactive) | 0.612 (inactive) | -0.891 | -0.364 (inactive) | -2.1 (inactive) | -1.97
3 | CC(C)CON=C1C[C@@H](O)[C@@H](O)[C@@H]2[C@@H]3C(=O)N(Cc4ccc5c(c4)OCO5)C(=O)[C@@H]3CC[C@H]12 | 0.365 | -0.365 (inactive) | 1.01 (inactive) | 0.242 (inactive) | 0.201 (inactive) | 1.23 | -0.0589 | 0.217 | 0.739 | 1.45 | -0.135 (inactive) | -0.198 | 1.22 (inactive) | 0.32 (inactive) | 0.337 (inactive) | 0.108 (inactive) | -0.27 | -0.378 (inactive) | 1.02 (inactive) | -0.146
4 | COC(=O)C1=C(C)N(Cc2ccccc2)[C@]23O[C@](C(=O)OC)(C(=O)N2[C@@H]1c1ccccc1)C(C(=O)OC)=C3C(=O)OC | 0.256 | -4.08 (inactive) | -1.25 (inactive) | 1.92 (inactive) | -1.61 (inactive) | 0.252 | 0.095 | 0.199 | 0.454 | 0.657 | 0.214 (inactive) | 0.0774 | 2.05 (inactive) | -0.468 (inactive) | 0.323 (inactive) | -1.52 (inactive) | 2.22 | 0.826 (inactive) | 0.109 (inactive) | 2.03
